From PubChem BioAssay (NCI)
The panel holds about 83,000 compounds, 20% with a hit somewhere; the sample as a whole holds those more often.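 Percent growth is the endpoint: 0 to 100 indicates growth inhibition (40 means 60% inhibition), 0 means no net growth, and negative values indicate cell death.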 A number with no mark means an inactive call. The source made the active and inactive calls. The calls were made as follows: active = growth percent below 10; inactive = the rest.

Tests used:
Test in all cases: NCI-60 one-dose screen, 48 h (100 = growth as untreated, 0 = no growth, -100 = all killed)
Conditions in all cases: 10 µM unless noted
[1] = system: NCI-H23 lung
[2] = system: NCI-H226 lung
[3] = system: NCI-H322M lung
[4] = system: HOP-62 NSCLC
[5] = system: NCI-H460 lung
[6] = system: HOP-92 NSCLC
[7] = system: NCI-H522 lung
[8] = system: A549/ATCC NSCLC
[9] = system: 786-0 renal
[10] = system: COLO 205 colon
[11] = system: DU-145 prostate
[12] = system: K-562 leukemia
[13] = system: MALME-3M melanoma
[14] = system: MDA-MB-231 breast
[15] = system: RXF 393 renal
[16] = system: SF-268 CNS
[17] = system: SF-295 CNS
[18] = system: SF-539 CNS
[19] = system: UACC-257 melanoma
[20] = system: M14 melanoma

Structure (SMILES)	growth [1]	growth [2]	growth [3]	growth [4]	growth [5]	growth [6]	growth [7]	growth [8]	growth [9]	growth [10]	growth [11]	growth [12]	growth [13]	growth [14]	growth [15]	growth [16]	growth [17]	growth [18]	growth [19]	growth [20]
CCOC(=O)COc1c(C)cc(SSc2cc(C)c(OCC(=O)OCC)c(C)c2)cc1C	103%	111%	105%	109%	102%	76.8%	73.8%	80.2%	114%	111%	108%	96.2%	110%	107%	126%	99%	105%	112%	80.8%	103%
N#Cc1c(Cl)nc(SCC2CO2)nc1-c1ccccc1 (stereo not given)	101%	114%	105%	92.8%	101%	89.8%	101%	124%	99.5%	131%	123%	128%	85.1%	118%	101%	116%	117%	105%	39.9%	98.5%
COc1ccc2nc3c(cc2c1)C(=O)CC(c1ccccc1)C3 (stereo not given)	47.5%	26.5%	37.8%	39.2%	8.79% (active)	61.6%	15.4%	34.8%	52.8%	1.93% (active)	1.12% (active)	13.2%	47.7%	54.6%	-2.76% (active)	53.9%	31%	7.92% (active)	82.9%	9.28% (active)
CCCN1CC(c2ccc(OC)c(OC)c2)=C(c2cn(C(=O)OCC)c3ccccc23)C1=O	65.8%	76.8%	90.6%	45.9%	37.1%	26.2%	24%	46.3%	54.6%	41.7%	71.9%	13.3%	51.6%	43.3%	-0.611% (active)	58.2%	32.4%	28.1%	90.1%	70.4%
C#CCNC(=O)CC[C@@H](C)[C@H]1CC[C@H]2[C@@H]3CC[C@@H]4CC(=O)CC[C@]4(C)[C@H]3CC[C@]12C	-27.5% [100 µM] (active)	-63.7% [100 µM] (active)	-5.44% [100 µM] (active)	-56.3% [100 µM] (active)	-55.5% [100 µM] (active)	-71.6% [100 µM] (active)	-63.8% [100 µM] (active)	6.94% [100 µM] (active)	-71.9% [100 µM] (active)	-70.9% [100 µM] (active)	-38.1% [100 µM] (active)	4.55% [100 µM] (active)	-82.2% [100 µM] (active)	-78% [100 µM] (active)	-76.1% [100 µM] (active)	-20.4% [100 µM] (active)	-51.3% [100 µM] (active)	-82.6% [100 µM] (active)	-0.129% [100 µM] (active)	-22.4% [100 µM] (active)
CCC(C)[C@H](NC(=O)NC(=O)NC(=O)CI)C(=O)OC (stereo not given in full)	82.3%	86.7%	106%	87.9%	95.6%	-34.4% (active)	-86.5% (active)	91.9%	-50.3% (active)	10.8%	108%	6.27% (active)	-44.9% (active)	46.8%	85.3%	94.3%	89.4%	91.5%	85%	71.2%
CC(C)=CCC[C@](C)(O)[C@H]1CC[C@]2(C)[C@@H]1CC[C@@H]1[C@@]3(C)CC[C@H](OC(=O)CCC(=O)O)C(C)(C)[C@@H]3CC[C@]12C	16.9% [100 µM]	27.4% [100 µM]	27.4% [100 µM]	-5.43% [100 µM] (active)	4.47% [100 µM] (active)	13.3% [100 µM]	9.19% [100 µM] (active)	19.5% [100 µM]	23% [100 µM]	12.9% [100 µM]	40.8% [100 µM]	24.2% [100 µM]	10.5% [100 µM]	13.5% [100 µM]	37.8% [100 µM]	52% [100 µM]	4.05% [100 µM] (active)	31% [100 µM]	28.3% [100 µM]	30.2% [100 µM]
Cc1ccc(-n2nc3n(/c2=N\C(=O)NS(=O)(=O)c2ccc(C)cc2)CCN3C2=NCCN2)cc1	106%	95.3%	105%	93.4%	106%	104%	88.6%	95.4%	99.4%	115%	108%	109%	106%	99.7%	123%	103%	102%	95.1%	98.1%	101%
